Results as given in PubChem BioAssay AID485313 (National Center for Advancing Translational Sciences (NCATS), 2010).
Out of some 320,000 compounds screened, about 7,600 (2.4%) were called active. Inconclusive results (about 3%) are left out. The call rests on the fitted dose curve; in most records, active means well fitted activation curve with a large enough effect; inconclusive means small, poorly fitted or top-dose-only effect; inactive means no such curve, though single readings can be large or run the other way. The entries come from a sample that favours actives as a whole. Where a call stands in place of a potency, no number is given.

assay: qHTS Assay for NPC1 Promoter Activators; conditions: Huh7 NPC1 promoter luciferase reporter, 24 h; series mostly up to 9.22 µM; further: nearly all actives have a fitted effect of over 60% in size;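 on activation: reporter is driven by a mutant NPC1 promoter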
Procedure, shortened: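 Huh7 cells stably carrying NPC1 promoter–luciferase, plated in Opti-MEM with 10% FBS for 2 h, were exposed to compound in DMSO for 24 h at 37 °C; luciferase reagent was added for 10 min and luminescence read.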
Potency means the concentration at half of the fitted maximal effect.

SMILES	Potency
O=C(CN1CCN(S(=O)(=O)/C=C/c2ccccc2)CC1)Nc1ccc(N2CCOCC2)cc1	inactive
C/C(N)=C(/C#N)C(=O)COC(=O)CNS(=O)(=O)c1ccc(C)cc1	inactive
O=C(c1ccc2nc(N3CCOCC3)sc2c1)N1CCN(c2ccc(Cl)cc2)CC1	inactive
O=S(=O)(NCc1ccccc1Br)c1ccccc1Br	inactive
CCOc1ccc(NC(=O)N(CCC(C)C)C(C)c2ccco2)cc1 (configuration not stated)	inactive
COc1cccc(-n2c(SCC(=O)NC3CCS(=O)(=O)C3)nc3ccccc3c2=O)c1 (configuration not stated)	inactive
CC(OC(=O)/C=C/c1ccccc1)C(=O)NC1CCCCC1C (configuration not stated)	inactive
OCC[C@H]1C[C@H](O)[C@@H](O)[C@]2(Cc3ccccc3CO2)O1	inactive
O=C(COC(=O)c1ccccn1)NNC(=O)c1ccc([N+](=O)[O-])cc1	inactive
COc1cccc(N2CCN(CC(=O)Nc3ccnn3C3CCCC3)CC2)c1	inactive
O=C(COC(=O)C1CC2CCCC(C1)C2=O)NC(=O)c1ccccc1 (configuration not stated)	inactive
COc1cccc(C(=O)Nc2cccnc2)c1OC	inactive
COc1cccc(C(=O)OCC(=O)c2[nH]c(C)c(C(C)=O)c2C)c1	inactive
O=C(NCCC1=CCCCC1)C1CCN(Cc2cnn(-c3ccccc3)c2-n2cccc2)CC1	inactive
CSCCC(NC(=O)c1ccccc1)C(=O)N1CCN(Cc2ccc(Cl)cc2)CC1 (configuration not stated)	inactive
COc1ccc2[nH]cc(CCN3C(=O)c4ccc(C(=O)O)cc4C3=O)c2c1	3.55 µM (active)
Cc1ccc(/C=N/NC(=O)c2cc3ccccc3cc2O)o1	inactive
COc1cc(SC)ccc1C(=O)NCCOc1ccccc1Cl	3.16 µM (active)
CCc1c(C)nc2cc(C)[nH]n2c1=O	inactive
Cc1ccc(NS(=O)(=O)c2ccc(F)cc2)nc1	inactive
O=C(Nc1ccccc1F)c1ccc2c(c1)OCO2	3.98 µM (active)
O=C(NCCc1ccc(F)cc1)c1ccc2nccnc2c1	1.78 µM (active)
CC(=NCc1ccco1)c1c(C(F)(F)F)[nH]n(-c2nc3ccccc3s2)c1=O	2.24 µM (active)

SMILES	Potency
CCc1ccccc1OCC(=O)Nc1ccc(C)c(S(=O)(=O)N2CCCCCC2)c1	inactive
Cc1ccn(-c2cccc(-n3ccc(C)n3)n2)n1	3.16 µM (active)
COc1cccc(NC(=O)CN(C)C(=O)CSC(=S)N2CCCC2)c1	inactive
CCOC(=O)CSc1nnc(CNc2nc(-c3ccccc3)cs2)n1C	inactive
O=C(Nc1ccccc1N1CCN(c2ccccc2)CC1)c1cccc(F)c1	inactive
O=C(Nc1cccnc1)c1noc2c1CCCCC2	2.51 µM (active)
O=C(CSc1ccccc1)Nc1cccc(S(=O)(=O)N2CCOCC2)c1	inactive
COc1ccc(C(=O)CSc2nc(C)cc(C)n2)cc1[N+](=O)[O-]	inactive
N#Cc1c(NC(=O)CCCl)sc2c1CCCCC2	inactive
O=C(NNC(=O)c1cccc(S(=O)(=O)Nc2ccc(Cl)cc2)c1)c1ccc(=O)[nH]c1	inactive
O=C(N/N=C/c1cccc(OCc2ccccc2)c1)c1ccc(Br)o1	inactive
O=C(COC(=O)Cn1[nH]c(=O)c2ccccc2c1=O)Nc1ncc(Cl)cc1Cl	inactive
O=C(NC1CCCCCC1)C1CCN(C(=O)c2ccc(Cl)cc2)CC1	inactive
COc1ccc(C(=O)OCC(=O)c2cc(C)n(CC3CCCO3)c2C)cc1[N+](=O)[O-] (configuration not stated)	inactive
CCCCCCOC(=O)NCC(O)c1ccccc1 (configuration not stated)	3.98 µM (active)
O=C(NCCSc1ncc(-c2ccccc2)[nH]1)c1ccco1	inactive
COC(=O)c1cc(Oc2ccc(S(=O)(=O)N3CCOCC3)cc2[N+](=O)[O-])cc(C(=O)OC)c1	inactive
CC(Sc1nnc(-c2cccs2)n1C1CC1)C(=O)NCC1CCCO1 (configuration not stated)	inactive
Cc1noc(C)c1S(=O)(=O)Nc1ccc(C(=O)N2CCN(c3ccc(F)cc3)CC2)cc1	inactive
O=C(Nc1ccccc1N1CCN(C(=O)c2ccccc2)CC1)c1ccc2c(c1)OCO2	inactive
COc1ccccc1OCCOc1ccc(/C=N/n2cnnc2)cc1	inactive
CCCc1cc(-c2nc(-c3ccc(C)cc3)cs2)ccn1	inactive
O=C(Nc1cccc(F)c1)NC1CCCCCCC1	2.51 µM (active)

SMILES	Potency
S=C(c1ccccc1)N1CCCC1	inactive
O=C1C=C(c2cccc(Br)c2)C[C@@H](c2ccc(F)cc2)C1	inactive
O=C(Nc1nnc(-c2ccccc2F)s1)c1ccccc1F	1.58 µM (active)
CCOc1ncccc1C(=O)OCC(=O)c1c[nH]c2ccccc12	inactive
Cc1ccc(NC(=O)C2CC(c3ccc(F)cc3)=NO2)cc1 (configuration not stated)	inactive
N#Cc1ccc(OCC(=O)NC(=O)NC2CCS(=O)(=O)C2)cc1 (configuration not stated)	inactive
CCOC(=O)N1CCN(C(=O)COc2ccc3oc4c(c3c2)CCCC4)CC1	inactive
O=C(CSc1nc2ccccc2c(=O)n1-c1ccc(F)cc1)NC1CC1	inactive
Cc1ccc(NC(=O)Cc2nc(COC(=O)C(C)NS(=O)(=O)c3ccc(C)cc3)cs2)cc1 (configuration not stated)	inactive
CN(C(=O)CN1C(=O)/C(=C/c2ccc(Cl)cc2)SC1=S)C1CCS(=O)(=O)C1 (configuration not stated)	inactive
O=C(CN1CCc2cc3c(cc2C1)OCCCO3)Nc1ccccc1	inactive
CC(=O)c1cc(C#N)c(SCC(=O)C(C)(C)C)nc1C	3.16 µM (active)
Cc1cccc(NC(=O)c2ccc3nsnc3c2)c1C	inactive
CC(=O)c1cccc(S(=O)(=O)N2CCC(n3nnc4cc(F)ccc43)CC2)c1	inactive
O=C(NCc1cccnc1)c1cccc(-c2cc3ccccc3oc2=O)c1	inactive
CCOC(=O)c1sc(N)c(C#N)c1COC(=O)C1=COCCO1	inactive
CSc1nc2ccc(NC(=O)c3c(F)cccc3F)cc2s1	2.51 µM (active)
CCN(CC)CCN1C(=O)C(=O)/C(=C(/O)c2ccc(OC)c(OC)c2)C1c1ccccn1 (configuration not stated)	inactive
CC(C)(CNC(=O)CNC(=O)C1CCCCC1)N1CCOCC1	inactive
COc1ccc2c(C)cc(SCC(=O)NCC3CCCO3)nc2c1 (configuration not stated)	inactive
Nc1nnc(SCC(=O)NCC(=O)Nc2ccc(F)c(F)c2F)s1	inactive
